According to PubChem BioAssay (NCATS):
Results filed as inconclusive are left out. Activity calls are given as the source filed them. Unless noted, calls follow the shape of the dose curve; as a rule, active = well fitted curve in either direction with a large enough effect (not every such curve was filed as active); inconclusive = small, poorly fitted or top-dose-only effect, or another doubt; inactive = flat fitted curve, though single readings scatter.

How the values were obtained:
[1] = biological target: Lysosomal acid glucosylceramidase (Homo sapiens) (UniProt P04062); experiment: Glucocerebrosidase-p2 (AID 348; in the data active = potency below about 10 µM; also: potency is read from the fitted curve at half-maximal effect); settings: purified GBA, blue fluorogenic substrate, 40 min
Method in brief: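 Normal human glucocerebrosidase (0.2 nM) with blue fluorogenic substrate (80 uM final) in citrate/phosphate pH 5.9 with 10mM sodium taurocholate, 0.01% tween-20; 40 min RT, NaOH/glycine stop; fluorescence Ex 365/Em 440; AC50 from a titration from 0.6 nM upwards.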

[2] = AP1 Signaling Pathway (AID 357); settings: ME-180 AP-1-bla reporter, EGF-induced, beta-lactamase ratio, 5 h; at 7.69 µM (top of the series) unless noted; also: % is scaled to controls: 0 for no effect and ±100 for the full control effect
Method in brief: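 AP-1-bla ME-180 cells with beta-lactamase reporter under AP-1 response element, stimulated with EC50 EGF; compounds titrated, 5 hours at 37 degrees Celsius. CCF4 read at 460/530 nm ratio; positive and negative modulators judged by AC50.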

[3] = biological target: Cytochrome P450 1A2 (Homo sapiens) (UniProt P05177); experiment: p450-cyp1a2 (AID 410; calls by dose curve; also: potency is read from the fitted curve at half-maximal effect;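 as to activity change, negative = inhibition: -100% = full effect of reference inhibitor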); settings: recombinant CYP1A2, luciferin-ME demethylation, luminescence; series mostly up to 57 µM
Method in brief: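 Luminescent demethylation readout: Luciferin-ME (100uM, equal to Km) turned over by 20nM CYP1A2 for 60 min at room temperature after NADPH regeneration addition, following 10 min compound preincubation. Normalization used 57 uM furafylline as full inhibition.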

[4] = NFAT Signaling Pathway (AID 444); settings: Jurkat NFAT-bla M1, carbachol, beta-lactamase ratio, 5 h; at 7.69 µM (top of the series) unless noted;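 also: carbachol stimulus at about its EC50 of 1 µM final; % is scaled to controls: 0 for no effect and ±100 for the full control effect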
Method in brief: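 Jurkat cells carrying an NFAT-driven β-lactamase reporter and co-transfected muscarinic M1 receptor were treated with compound plus carbachol (1 uM final, an EC50 level) for 5 h at 37 °C. CCF4 loading followed for 1 h at RT; 460/530 nm ratio gave %activity.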

[5] = Stat Signaling Pathway (AID 446); settings: ME-180 (cervical carcinoma) SIE beta-lactamase reporter, IL-6 stimulated, 5 h; at 7.69 µM (top of the series) unless noted;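 also: ME-180 cervical cancer cells given 40 pM IL-6 alongside compound; SIE-controlled beta-lactamase reporter measured as 460/530 nm FRET emission ratio; % is scaled to controls: 0 for no effect and ±100 for the full control effect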
Method in brief: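 Normalization used AC90 stimulation (300 pM IL-6) and AC90 inhibition (125 nM pan-JAK inhibitor at 40 pM IL-6). The underlying signal is SIE-driven beta-lactamase in ME-180 cells after 5 h IL-6 exposure with compound.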

[6] = biological target: Glucocorticoid receptor (Homo sapiens) (UniProt P04150); experiment: GR-EFC Redistribution (AID 451; calls by dose curve; also: potency is read from the fitted curve at half-maximal effect); settings: CHO-K1 GR-EFC translocation, beta-gal luminescence, 2 h
Method in brief: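 CHO-K1 cells stably expressing nuclear-localized β-gal enzyme acceptor and GR fused C-terminally to the enzyme donor fragment; ligand-driven nuclear translocation restores β-gal by complementation. Compounds titrated up to 46 uM final, 2 h at 37 °C; luminescence read.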

[7] = biological target: Mitogen-activated protein kinase 10 (Mus musculus) (UniProt Q61831); experiment: JNK3 AlphaScreen Assay (AID 530); settings: JNK3 lysate, c-Jun phosphorylation; series mostly up to 57.1 µM;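 also: kinase came from lysate of stimulated human HepG2 cells; signal reports phosphorylation of biotinylated GST-cJun 1-79 at Ser73 with 10 µM ATP; % is scaled to controls: 0 for no effect and ±100 for the full control effect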
Method in brief: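 Phosphorylation of biotinylated GST-cJun(1-79) at Ser73 is measured by AlphaScreen proximity luminescence. Enzyme is JNK3 in HepG2 lysates activated with interleukin-1beta and tumor necrosis factor alpha; ATP is 10 uM final.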

[8] = biological target: 3',5'-cyclic-AMP phosphodiesterase 4B (Homo sapiens) (UniProt Q07343); experiment: qHTS Assay for Inhibitors of PDE-IV (AID 607; active = well fitted activation curve with a large enough effect in the main read-out, with a control signal flat, not every such curve was filed as active; also: % of control where 0% means no effect); settings: HEK293 ACTOne CNG channel cells, membrane potential fluorescence; series mostly up to 22.9 µM
Method in brief: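 HEK293 ACTOne cells with CNG channel (1000/well), endogenous PDE4; membrane potential dye, compounds up to 22.9 uM final. Fluorescence Ex 535/Em 590; RO 20-1724 (100 uM final) as reference.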

[9] = biological target: Cytochrome P450 3A4 (Homo sapiens) (UniProt P08684); experiment: qHTS Assay for Activators of Cytochrome P450 3A4 (AID 885; active = well fitted curve in the direction sought with a large enough effect; an effect the other way counts as inactive or inconclusive; also: nearly all actives have a fitted effect of over 65% in size); settings: recombinant CYP3A4, Luciferin-PPXE luminescence, 60 min; series mostly up to 57.1 µM
Method in brief: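 Human CYP3A4 dealkylates Luciferin-PPXE to luciferin, which luciferase detection converts to light. Substrate was at its KM (25uM), buffer 200mM KPO4, reaction 60 min at RT.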

[10] = Primary qHTS for small molecule stabilizers of the endoplasmic reticulum resident proteome: Secreted ER Calcium Modulated Protein (SERCaMP) assay (AID 1508630; active = well fitted curve in the direction sought with a large enough effect; an effect the other way counts as inactive or inconclusive; also: % is scaled to controls: 0 for no effect and ±100 for the full control effect); settings: SH-SY5Y GLuc-SERCaMP (Gaussia luciferase released on ER calcium loss) secretion, thapsigargin, luminescence; series mostly up to 38.4 µM
Method in brief: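 The SH-SY5Y reporter protocol was run at 3 concentrations up to 38.3 uM (primary) or 11 concentrations (follow-up): 16 h compound, 100 nM thapsigargin for 4 h, then extracellular luciferase luminescence.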

[11] = biological target: Cytochrome P450 3A4 (Homo sapiens) (UniProt P08684); experiment: qHTS Assay for Inhibitors and Substrates of Cytochrome P450 3A4 (AID 884; active = well fitted curve in the direction sought with a large enough effect; an effect the other way counts as inactive or inconclusive; also: potency is read from the fitted curve at half-maximal effect; nearly all actives have a fitted effect of over 50% in size); settings: recombinant CYP3A4, Luciferin-PPXE luminescence; series mostly up to 57.1 µM
Method in brief: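 Luminescent readout of luciferin produced by CYP3A4 (20 nM) dealkylation of Luciferin-PPXE, 25 uM (its KM). NADPH-driven reaction ran 60 min at RT after 10 min compound preincubation; data scaled to 57 uM ketoconazole as 100% inhibition.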

[12] = biological target: Cytochrome P450 2C19 (Homo sapiens) (UniProt P33261); experiment: qHTS Assay for Inhibitors and Substrates of Cytochrome P450 2C19 (AID 899; active = well fitted curve in the direction sought with a large enough effect; an effect the other way counts as inactive or inconclusive; also: potency is read from the fitted curve at half-maximal effect; nearly all actives have a fitted effect of over 60% in size); settings: recombinant CYP2C19, luciferin-H EGE luminescence; series mostly up to 57.1 µM
Method in brief: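 NADPH-dependent conversion of Luciferin-H EGE (10uM, at KM) by 5nM enzyme in 50mM KPO4, 60 min at 37C following 10 min compound preincubation. Stopped with luciferin detection buffer; luminescence read after 20 min.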

Chain of Cytochrome P450 3A4 (Homo sapiens) (P08684 whole entry, looked up): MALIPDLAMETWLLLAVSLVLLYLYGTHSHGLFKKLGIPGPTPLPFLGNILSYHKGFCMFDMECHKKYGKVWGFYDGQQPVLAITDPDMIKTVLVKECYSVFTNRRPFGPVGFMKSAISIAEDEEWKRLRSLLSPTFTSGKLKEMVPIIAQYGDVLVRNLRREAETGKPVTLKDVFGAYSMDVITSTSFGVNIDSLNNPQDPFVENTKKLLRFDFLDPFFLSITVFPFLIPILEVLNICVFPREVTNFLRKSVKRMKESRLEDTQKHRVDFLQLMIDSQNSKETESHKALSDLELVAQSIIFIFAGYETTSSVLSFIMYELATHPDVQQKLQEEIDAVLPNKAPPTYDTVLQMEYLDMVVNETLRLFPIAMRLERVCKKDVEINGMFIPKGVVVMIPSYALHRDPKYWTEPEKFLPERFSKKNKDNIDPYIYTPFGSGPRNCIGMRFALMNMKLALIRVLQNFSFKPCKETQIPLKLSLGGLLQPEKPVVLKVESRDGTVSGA
Chain of Cytochrome P450 1A2 (Homo sapiens) (P05177 whole entry, looked up): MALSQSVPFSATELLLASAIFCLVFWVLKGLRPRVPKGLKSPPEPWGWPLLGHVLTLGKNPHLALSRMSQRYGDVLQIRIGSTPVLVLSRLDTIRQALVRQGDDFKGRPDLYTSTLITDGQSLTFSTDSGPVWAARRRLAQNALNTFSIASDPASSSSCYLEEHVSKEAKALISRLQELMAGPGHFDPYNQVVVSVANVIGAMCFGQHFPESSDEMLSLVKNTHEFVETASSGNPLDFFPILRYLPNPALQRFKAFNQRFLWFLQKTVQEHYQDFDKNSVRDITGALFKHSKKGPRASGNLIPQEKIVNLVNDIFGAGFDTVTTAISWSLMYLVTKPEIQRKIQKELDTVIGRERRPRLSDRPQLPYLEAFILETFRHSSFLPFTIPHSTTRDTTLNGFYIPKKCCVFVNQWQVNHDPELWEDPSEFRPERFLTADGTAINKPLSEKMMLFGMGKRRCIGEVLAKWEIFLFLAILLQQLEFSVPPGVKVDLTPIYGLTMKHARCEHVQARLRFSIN
Chain of 3',5'-cyclic-AMP phosphodiesterase 4B (Homo sapiens) (Q07343 whole entry, looked up): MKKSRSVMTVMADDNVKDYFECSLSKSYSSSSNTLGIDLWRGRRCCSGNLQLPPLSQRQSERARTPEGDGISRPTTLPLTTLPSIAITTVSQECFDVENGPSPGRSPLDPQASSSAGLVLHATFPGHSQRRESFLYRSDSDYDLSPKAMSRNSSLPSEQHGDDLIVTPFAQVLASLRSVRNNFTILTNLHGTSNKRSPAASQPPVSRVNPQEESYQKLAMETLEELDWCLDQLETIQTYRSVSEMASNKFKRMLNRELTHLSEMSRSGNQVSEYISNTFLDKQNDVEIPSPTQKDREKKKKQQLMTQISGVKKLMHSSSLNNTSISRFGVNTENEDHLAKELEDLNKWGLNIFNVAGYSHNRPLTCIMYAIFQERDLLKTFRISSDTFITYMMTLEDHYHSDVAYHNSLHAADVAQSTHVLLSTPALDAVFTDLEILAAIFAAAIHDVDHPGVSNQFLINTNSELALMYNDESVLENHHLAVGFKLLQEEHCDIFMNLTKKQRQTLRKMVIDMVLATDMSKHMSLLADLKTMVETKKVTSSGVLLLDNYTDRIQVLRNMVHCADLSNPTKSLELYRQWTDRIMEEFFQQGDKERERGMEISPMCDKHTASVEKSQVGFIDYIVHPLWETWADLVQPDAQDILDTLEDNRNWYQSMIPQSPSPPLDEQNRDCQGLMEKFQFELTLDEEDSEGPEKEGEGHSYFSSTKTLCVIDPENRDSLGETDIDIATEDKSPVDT
Chain of Lysosomal acid glucosylceramidase (Homo sapiens) (P04062 whole entry, looked up): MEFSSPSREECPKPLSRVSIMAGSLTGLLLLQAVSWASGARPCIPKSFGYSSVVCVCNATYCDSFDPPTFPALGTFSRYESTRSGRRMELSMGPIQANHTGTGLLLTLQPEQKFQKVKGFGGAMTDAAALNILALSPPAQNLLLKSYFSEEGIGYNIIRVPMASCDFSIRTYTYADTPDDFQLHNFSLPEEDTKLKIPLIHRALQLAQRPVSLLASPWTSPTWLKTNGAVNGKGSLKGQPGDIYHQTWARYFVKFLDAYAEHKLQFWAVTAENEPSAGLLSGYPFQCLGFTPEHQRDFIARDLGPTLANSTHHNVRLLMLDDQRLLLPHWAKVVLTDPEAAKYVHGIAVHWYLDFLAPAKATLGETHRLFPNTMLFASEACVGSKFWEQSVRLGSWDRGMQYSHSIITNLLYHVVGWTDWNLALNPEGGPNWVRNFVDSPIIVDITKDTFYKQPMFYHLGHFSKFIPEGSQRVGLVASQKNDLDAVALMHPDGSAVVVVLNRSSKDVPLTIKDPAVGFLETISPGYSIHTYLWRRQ
Chain of Glucocorticoid receptor (Homo sapiens) (P04150 whole entry, looked up, the tested form may be a part): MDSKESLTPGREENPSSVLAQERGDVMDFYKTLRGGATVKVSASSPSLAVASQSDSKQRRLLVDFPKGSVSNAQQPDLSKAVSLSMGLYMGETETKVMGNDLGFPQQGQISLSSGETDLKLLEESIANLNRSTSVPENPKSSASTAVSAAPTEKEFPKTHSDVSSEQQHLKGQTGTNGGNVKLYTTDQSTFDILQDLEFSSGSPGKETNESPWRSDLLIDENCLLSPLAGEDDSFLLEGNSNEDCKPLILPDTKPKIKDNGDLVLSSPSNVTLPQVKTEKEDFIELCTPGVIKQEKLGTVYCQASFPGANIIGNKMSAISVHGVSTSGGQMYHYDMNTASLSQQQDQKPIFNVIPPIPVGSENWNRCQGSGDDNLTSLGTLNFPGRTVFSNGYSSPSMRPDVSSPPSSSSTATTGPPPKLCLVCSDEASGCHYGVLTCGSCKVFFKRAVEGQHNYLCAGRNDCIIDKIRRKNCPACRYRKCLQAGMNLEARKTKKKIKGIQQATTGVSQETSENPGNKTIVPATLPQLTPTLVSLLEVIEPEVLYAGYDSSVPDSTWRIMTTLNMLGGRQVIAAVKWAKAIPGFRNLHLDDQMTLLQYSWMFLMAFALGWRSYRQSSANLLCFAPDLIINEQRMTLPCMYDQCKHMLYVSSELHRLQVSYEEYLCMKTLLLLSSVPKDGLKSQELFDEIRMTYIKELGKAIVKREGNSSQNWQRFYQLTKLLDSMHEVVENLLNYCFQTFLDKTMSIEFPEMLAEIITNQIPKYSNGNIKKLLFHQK
Chain of Cytochrome P450 2C19 (Homo sapiens) (P33261 whole entry, looked up): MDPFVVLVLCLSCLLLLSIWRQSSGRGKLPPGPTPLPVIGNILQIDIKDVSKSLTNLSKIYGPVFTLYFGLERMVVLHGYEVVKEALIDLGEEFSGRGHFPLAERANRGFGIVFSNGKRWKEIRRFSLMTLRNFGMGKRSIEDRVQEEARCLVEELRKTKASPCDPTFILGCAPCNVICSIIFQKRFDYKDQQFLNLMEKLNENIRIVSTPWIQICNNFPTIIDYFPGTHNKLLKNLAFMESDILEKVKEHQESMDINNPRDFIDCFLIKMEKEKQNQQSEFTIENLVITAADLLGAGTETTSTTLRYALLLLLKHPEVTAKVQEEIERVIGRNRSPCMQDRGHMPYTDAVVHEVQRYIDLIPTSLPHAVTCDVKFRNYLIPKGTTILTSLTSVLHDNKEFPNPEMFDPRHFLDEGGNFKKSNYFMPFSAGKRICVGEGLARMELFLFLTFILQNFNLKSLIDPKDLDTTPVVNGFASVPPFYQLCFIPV

COc1ccc(C(=O)N2CCC3(CCCN(c4ncccn4)C3)CC2)cc1
active: Potency [3] 20 µM
inactive: Potency [1] > 11.4 µM | activity change, negative = inhibition [2] 0.224% | activity change, negative = inhibition [4] 13.8% | activity, negative = inhibition [5] -4.23% | Potency [6] > 46 µM | Potency [7] | Potency [8] | Potency [9] | outcome [10]

COc1ccc(NC(=O)N2CCC3(CC2)CCN(C(=O)c2ccncc2)CC3)cc1
active: Potency [3] 25.1 µM
inactive: Potency [1] > 11.4 µM | activity change, negative = inhibition [2] -0.635% | activity change, negative = inhibition [4] 3.85% | activity, negative = inhibition [5] 4.58% | Potency [6] > 46 µM | Potency [7] | Potency [8] | Potency [9] | outcome [10]

CC(C)NC(=O)N1CCCC2(CCN(C(=O)c3csnn3)CC2)C1
inactive: Potency [1] > 11.4 µM | activity change, negative = inhibition [2] 3.46% | Potency [3] | activity change, negative = inhibition [4] -7.86% | activity, negative = inhibition [5] 2.78% | Potency [6] > 46 µM | Potency [7] | Potency [8] | Potency [9] | outcome [10]

COC(=O)N1CCC2(CCCN(C(=O)Nc3ccc(OC)cc3)C2)CC1
inactive: Potency [1] > 11.4 µM | activity change, negative = inhibition [2] -3.8% | activity change, negative = inhibition [4] -6.91% | activity, negative = inhibition [5] -13.9% | Potency [6] > 46 µM | Potency [7] | Potency [8] | Potency [9] | outcome [10]
active: Potency [3] 20 µM

Cc1nc2cnc(Nc3ccccc3)nc2n(Cc2cccs2)c1=O
inactive: Potency [1] > 11.4 µM | activity change, negative = inhibition [2] 6.83% | activity change, negative = inhibition [4] 31.1% | activity, negative = inhibition [5] 10.1% | Potency [6] > 46 µM | Potency [7] | Potency [8] | Potency [9] | outcome [10]
active: Potency [3] 1.58 µM | Potency [11] 7.94 µM

O=C(Nc1cccc(F)c1)N1CCCC2(CCN(C(=O)c3cnccn3)CC2)C1
inactive: Potency [1] > 11.4 µM | activity change, negative = inhibition [2] -5.64% | Potency [3] | activity change, negative = inhibition [4] -3.4% | activity, negative = inhibition [5] -5.83% | Potency [6] > 46 µM | Potency [7] | Potency [9] | outcome [10]

COc1ccc(C(=O)N2CCC3(CCN(Cc4ccncc4)CC3)CC2)cc1
inactive: Potency [1] > 11.4 µM | activity change, negative = inhibition [2] -7.79% | Potency [3] | activity change, negative = inhibition [4] -24.2% | activity, negative = inhibition [5] 11.1% | Potency [6] > 46 µM | Potency [7] | Potency [8] | Potency [9] | outcome [10]

COc1ccc(NC(=O)N2CCCC3(CCN(C(=O)c4cccn4C)CC3)C2)cc1
inactive: Potency [1] > 11.4 µM | activity change, negative = inhibition [2] -2.59% | activity change, negative = inhibition [4] -20.9% | activity, negative = inhibition [5] -3.06% | Potency [6] > 46 µM | Potency [7] | Potency [8] | Potency [9] | outcome [10]
active: Potency [3] 25.1 µM

COc1ccc(NC(=O)N2CCCC3(CCN(C(=O)c4ccco4)CC3)C2)cc1
inactive: Potency [1] > 11.4 µM | activity change, negative = inhibition [2] -17.6% | Potency [3] | activity change, negative = inhibition [4] 7.9% | activity, negative = inhibition [5] -11.8% | Potency [6] > 46 µM | Potency [7] | Potency [8] | Potency [9] | outcome [10]

CC(=O)N1CCC2(CCCN(Cc3nccs3)C2)CC1
active: Potency [12] 5.01 µM
inactive: Potency [1] > 11.4 µM | activity change, negative = inhibition [2] 3.8% | Potency [3] | activity change, negative = inhibition [4] -6.07% | activity, negative = inhibition [5] 6.5% | Potency [6] > 46 µM | Potency [7] | Potency [8] | Potency [9] | outcome [10]

O=C(c1cccc(F)c1)N1CCC2(CCCN(c3ccc(-c4ccccc4)cc3)C2)CC1
inactive: Potency [1] > 11.4 µM | activity change, negative = inhibition [2] 6.64% | activity change, negative = inhibition [4] -3.55% | activity, negative = inhibition [5] 1.09% | Potency [6] > 46 µM | Potency [7] | Potency [8] | Potency [9] | outcome [10]
active: Potency [3] 15.8 µM

O=S(=O)(c1ccccc1)N1CCC2(CCCN(c3cccc(-c4ccccc4)c3)C2)CC1
inactive: Potency [1] > 11.4 µM | activity change, negative = inhibition [2] 7.43% | Potency [3] | activity change, negative = inhibition [4] -13.9% | activity, negative = inhibition [5] -0.269% | Potency [6] > 46 µM | Potency [7] | Potency [8] | Potency [9] | outcome [10]
active: Potency [11] 3.98 µM

O=C(Nc1ccccc1)N1CCCC2(CCN(C(=O)c3cnccn3)CC2)C1
inactive: Potency [1] > 11.4 µM | activity change, negative = inhibition [2] 4.4% | Potency [3] | activity change, negative = inhibition [4] 15.7% | activity, negative = inhibition [5] 2.67% | Potency [6] > 46 µM | Potency [7] | Potency [8] | Potency [9] | outcome [10]

O=C(c1cnccn1)N1CCC2(CC1)CN(c1ccccc1)C2
inactive: Potency [1] > 11.4 µM | activity change, negative = inhibition [2] -9.4% | Potency [3] | activity change, negative = inhibition [4] 14% | activity, negative = inhibition [5] -6.18% | Potency [6] > 46 µM | Potency [8] | outcome [10]

COc1ccc(NC(=O)N2CC3(CCN(S(=O)(=O)c4ccccc4)CC3)C2)cc1
inactive: Potency [1] > 11.4 µM | activity change, negative = inhibition [2] -1.69% | Potency [3] | activity change, negative = inhibition [4] 10.6% | activity, negative = inhibition [5] -2.28% | Potency [6] > 46 µM | Potency [7] | Potency [8] | Potency [9] | outcome [10]

COC(=O)N1CCC2(CCCN(C(c3ccccc3)c3ccccc3)C2)CC1
active: Potency [3] 15.8 µM
inactive: Potency [1] > 11.4 µM | activity change, negative = inhibition [2] 11.9% | activity change, negative = inhibition [4] -16.3% | activity, negative = inhibition [5] 13.3% | Potency [6] > 46 µM | Potency [7] | Potency [8] | Potency [9] | outcome [10]
